According to PubChem BioAssay:
Active and inactive are the calls of the source.

What was measured:
Albumin (Bos taurus) = Albumin (Bos taurus) (UniProt P02769); experiment: bovine serum albumin binders on microarray, profiling panel, artefact control for SMM control protein annotation, biochemical, small-molecule microarray, Alexa647 label, 635/667 nm fluorescence (AID 1118); details: BSA-A647 binding, fluorescence 635 nm, higher = more signal;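 also: score merges 667 nm emission intensity and signal-to-noise per printed compound spot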
Sequence of Albumin (Bos taurus) (P02769 whole entry, looked up): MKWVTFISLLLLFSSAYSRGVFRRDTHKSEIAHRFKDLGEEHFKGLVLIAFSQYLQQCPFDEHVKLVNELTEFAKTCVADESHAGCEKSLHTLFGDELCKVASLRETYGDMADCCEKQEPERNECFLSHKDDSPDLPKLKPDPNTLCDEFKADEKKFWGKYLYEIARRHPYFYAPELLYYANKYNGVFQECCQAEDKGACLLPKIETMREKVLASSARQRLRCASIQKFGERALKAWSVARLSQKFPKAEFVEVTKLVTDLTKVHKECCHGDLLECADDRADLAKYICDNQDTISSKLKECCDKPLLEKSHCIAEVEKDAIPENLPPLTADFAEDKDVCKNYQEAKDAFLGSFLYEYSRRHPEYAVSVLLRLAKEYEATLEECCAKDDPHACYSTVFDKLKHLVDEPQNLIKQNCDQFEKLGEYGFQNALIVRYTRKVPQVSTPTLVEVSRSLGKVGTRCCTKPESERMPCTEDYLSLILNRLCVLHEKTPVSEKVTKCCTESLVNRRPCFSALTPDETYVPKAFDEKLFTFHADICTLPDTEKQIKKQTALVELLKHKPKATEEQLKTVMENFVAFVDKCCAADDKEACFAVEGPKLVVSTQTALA

[1] = small-molecule microarray binders of probe aXIP, primary screen, biochemical, NeuroSMM set, 635/667 nm fluorescence (AID 1119); details: higher = more signal, called active from +8 up or from −8 down;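 also: probe is the protein aXip251-270 applied at 1 µg/mL to compound-printed slides; binding of probe to printed compounds measured as 667 nm fluorescence plus signal to noise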
[2] = small-molecule binders of probe aNOTCH3, primary screen, biochemical, small-molecule microarray, 635/667 nm fluorescence (AID 1120); details: higher = more signal;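 also: probe is a biotin-tagged antibody raised against NOTCH3 rather than NOTCH3 protein; score merges spot fluorescence near 667 nm with spot signal to noise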
[3] = small-molecule binders of probe aNOTCH2, primary screen, biochemical, small-molecule microarray, 635/667 nm fluorescence (AID 1121); details: higher = more signal;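 also: score merges feature fluorescence read at 667 nm with its signal to noise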
[4] = biological target: Carbonic anhydrase 2 (Homo sapiens) (UniProt P00918); experiment: CAII small-molecule binders, profiling panel, biochemical, small-molecule microarray, Alexa647-labelled CAII (AID 1122); details: CAII-A647 binding fluorescence, higher = more signal
[5] = COS7 lysate on small-molecule microarray, probe aHis, 635 nm (AID 1123); details: COS7 cell lysate, fluorescence, higher = more signal;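 also: z-score combines 667nm fluorescence intensity with signal-to-noise per printed compound spot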
[6] = compound binding in COS7 lysate, probe aLAP1, primary screen, cell lysate, small-molecule microarray (AID 1124); details: probe aLAP1, fluorescence, higher = more signal;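 also: lysate comes from COS7 cells expressing LAP1 and is applied at 0.3 µg/mL; score merges spot fluorescence near 667 nm with signal-to-noise over triplicate slides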
Sam68 (KHDRBS1) = experiment: Sam68 small-molecule binders, primary screen, biochemical, small-molecule microarray, 635 nm fluorescence (AID 1125); details: small-molecule microarray binding, higher = more signal;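 also: score merges 667 nm channel intensity with signal to noise over triplicate slides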
[7] = tested on: Chordin-like protein 2 (CHRDL2); experiment: CHRDL2 small-molecule binders, primary screen, biochemical, small-molecule microarray, 635 nm fluorescence (AID 1126); details: small-molecule microarray binding, fluorescence 635 nm; higher = more signal;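 also: printed compound slides probed with Chrdl2 protein at 4 µg/mL for 1 h at 4 C; score merges 667 nm emission intensity with signal to noise over three replicate slides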
[8] = biological target: Concanavalin-A (Canavalia ensiformis) (UniProt P02866); experiment: ConA small-molecule binders, primary screen, artefact control for SMM control protein annotation, biochemical, small-molecule microarray, Alexa647 label, 635 nm (AID 1127); details: ConA-A647 binding fluorescence, higher = more signal;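 also: z combines 667 nm emission intensity with signal-to-noise across three replicate slides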
Sequence of Concanavalin-A (Canavalia ensiformis) (P02866 whole entry, looked up): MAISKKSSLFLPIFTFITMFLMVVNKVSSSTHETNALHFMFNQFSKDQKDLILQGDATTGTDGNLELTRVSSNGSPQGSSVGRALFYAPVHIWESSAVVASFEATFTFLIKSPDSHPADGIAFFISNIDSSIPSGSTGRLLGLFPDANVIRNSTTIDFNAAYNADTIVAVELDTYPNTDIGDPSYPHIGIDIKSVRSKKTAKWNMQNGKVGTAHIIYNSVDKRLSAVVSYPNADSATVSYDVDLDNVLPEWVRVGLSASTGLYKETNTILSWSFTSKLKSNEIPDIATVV

[9] = anti-His antibody binders, primary screen, artefact control for SMM control protein annotation, biochemical, small-molecule microarray, 635 nm fluorescence (AID 1128); details: anti-His Alexa647 antibody binding, higher = more signal;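 also: score merges feature fluorescence with signal-to-noise for each printed compound spot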
[10] = tested on: Human papillomavirus type 1a E7 protein (residues 1-88); experiment: HPV1a E7 small-molecule binders, primary screen, biochemical, small-molecule microarray, residues 1-88, 635 nm (AID 1129); details: small-molecule microarray binding, fluorescence 635 nm; higher = more signal
[11] = biological target: Focal adhesion kinase 1 (Homo sapiens) (UniProt Q05397); experiment: small-molecule microarray binders of FAK, primary screen, biochemical, 635/667 nm fluorescence, BSA, DTT (AID 1130); details: PTK2 binding, 635 nm fluorescence, higher = more signal;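 also: composite of spot emission at 667 nm and signal to noise over triplicate slides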
Sequence of Focal adhesion kinase 1 (Homo sapiens) (Q05397 whole entry, looked up): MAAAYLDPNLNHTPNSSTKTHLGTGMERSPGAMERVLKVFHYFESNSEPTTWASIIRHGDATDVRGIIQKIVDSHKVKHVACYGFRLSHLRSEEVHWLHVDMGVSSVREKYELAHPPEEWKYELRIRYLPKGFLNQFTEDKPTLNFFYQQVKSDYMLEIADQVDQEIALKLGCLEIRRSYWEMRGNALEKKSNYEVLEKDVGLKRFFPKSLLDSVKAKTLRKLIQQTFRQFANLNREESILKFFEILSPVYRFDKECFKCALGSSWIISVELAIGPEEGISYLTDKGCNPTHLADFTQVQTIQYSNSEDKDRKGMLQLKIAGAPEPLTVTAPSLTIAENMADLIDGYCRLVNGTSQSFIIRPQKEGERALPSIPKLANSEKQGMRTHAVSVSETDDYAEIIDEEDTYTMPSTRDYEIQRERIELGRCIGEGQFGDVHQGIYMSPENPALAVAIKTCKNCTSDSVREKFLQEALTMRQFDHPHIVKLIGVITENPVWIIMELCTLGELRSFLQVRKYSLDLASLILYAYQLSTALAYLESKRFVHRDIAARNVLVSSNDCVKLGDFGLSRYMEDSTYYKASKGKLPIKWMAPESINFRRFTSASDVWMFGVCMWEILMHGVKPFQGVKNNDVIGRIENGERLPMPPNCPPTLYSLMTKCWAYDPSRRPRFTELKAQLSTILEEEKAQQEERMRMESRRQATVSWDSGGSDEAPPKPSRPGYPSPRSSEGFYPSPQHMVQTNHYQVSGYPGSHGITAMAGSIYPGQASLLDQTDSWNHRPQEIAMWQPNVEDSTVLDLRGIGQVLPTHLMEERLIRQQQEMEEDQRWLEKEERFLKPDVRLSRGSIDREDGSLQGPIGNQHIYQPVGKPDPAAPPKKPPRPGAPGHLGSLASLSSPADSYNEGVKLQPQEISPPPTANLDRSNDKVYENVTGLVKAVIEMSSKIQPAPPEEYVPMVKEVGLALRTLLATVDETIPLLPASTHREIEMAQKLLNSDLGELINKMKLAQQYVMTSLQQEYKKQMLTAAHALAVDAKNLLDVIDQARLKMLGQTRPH

[12] = tested on: Fibrinogen (Alexa647-labelled); experiment: fibrinogen binders on compound microarrays, profiling panel, artefact control for SMM control-protein annotation, biochemical, small-molecule microarray, 635/667 nm fluorescence (AID 1131); details: fibrinogen-A647 binding fluorescence, higher = more signal;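 also: z-score merges 667 nm fluorescence with per-spot signal-to-noise over triplicate slides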
[13] = biological target: Follistatin (Homo sapiens) (UniProt P19883); experiment: follistatin binders on small-molecule microarrays, primary screen, biochemical, small-molecule microarray, 635/667 nm fluorescence (AID 1132); details: FST binding, 635 nm fluorescence, higher = more signal
Sequence of Follistatin (Homo sapiens) (P19883 whole entry, looked up): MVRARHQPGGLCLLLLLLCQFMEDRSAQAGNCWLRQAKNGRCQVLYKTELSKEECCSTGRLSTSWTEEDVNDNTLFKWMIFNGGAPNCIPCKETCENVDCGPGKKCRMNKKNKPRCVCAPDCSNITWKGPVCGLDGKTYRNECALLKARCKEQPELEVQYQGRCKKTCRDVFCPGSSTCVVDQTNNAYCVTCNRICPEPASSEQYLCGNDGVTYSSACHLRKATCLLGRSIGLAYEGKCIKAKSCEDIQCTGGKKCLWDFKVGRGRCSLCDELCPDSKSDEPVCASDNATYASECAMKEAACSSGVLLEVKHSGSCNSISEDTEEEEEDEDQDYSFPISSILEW

[14] = biological target: Fibroblast growth factor 2 (Homo sapiens) (UniProt P09038); experiment: FGF2 binders on small-molecule microarrays, primary screen, biochemical, small-molecule microarray, 635/667 nm fluorescence (AID 1133); details: small-molecule microarray binding, FGF2, fluorescence 635/667; higher = more signal
Sequence of Fibroblast growth factor 2 (Homo sapiens) (P09038 whole entry, looked up): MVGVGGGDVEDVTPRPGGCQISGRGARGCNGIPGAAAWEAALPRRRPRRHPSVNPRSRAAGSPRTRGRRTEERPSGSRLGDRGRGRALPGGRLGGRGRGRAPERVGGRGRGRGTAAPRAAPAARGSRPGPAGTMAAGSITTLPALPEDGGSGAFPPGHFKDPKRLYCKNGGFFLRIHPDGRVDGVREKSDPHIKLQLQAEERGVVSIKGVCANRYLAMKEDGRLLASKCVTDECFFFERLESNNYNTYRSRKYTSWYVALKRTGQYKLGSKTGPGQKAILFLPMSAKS

[15] = mitochondrial membrane potential change in A549 cells, profiling panel, cell-based, JC-1 fluorescence, basal, 24 h, 100 nL (AID 1138); details: higher = more signal;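 also: A549 lung adenocarcinoma cells under basal conditions with no added stimulus; test concentration not given here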
Lefty1 = Lefty1 binders on small-molecule microarrays, primary screen, biochemical, small-molecule microarray, 635/667 nm fluorescence (AID 1139); details: small-molecule microarray binding, fluorescence 635/667; higher = more signal
[16] = tested on: wheat germ agglutinin (Triticum aestivum), Alexa647-labelled; experiment: wheat germ agglutinin binders on compound microarrays, profiling panel, artefact control for SMM control-protein annotation, biochemical, small-molecule microarray, 635/667 nm fluorescence (AID 1140); details: WGA-A647 binding, 635 nm fluorescence, higher = more signal;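 also: score merges 667 nm feature emission with signal to noise over triplicate slides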
[17] = biological target: Luciferin 4-monooxygenase (Photinus pyralis) (UniProt P08659); experiment: firefly luciferase enzyme inhibitors, primary screen, biochemical, luminescence, purified enzyme, 2006 set (AID 1141); details: SteadyGlo luminescence, 30 min, higher = more signal, called active from +8 up or from −8 down;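 also: cell-free assay with purified firefly luciferase at 100 ng per well in PBS; test concentration not given here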
Sequence of Luciferin 4-monooxygenase (Photinus pyralis) (P08659 whole entry, looked up): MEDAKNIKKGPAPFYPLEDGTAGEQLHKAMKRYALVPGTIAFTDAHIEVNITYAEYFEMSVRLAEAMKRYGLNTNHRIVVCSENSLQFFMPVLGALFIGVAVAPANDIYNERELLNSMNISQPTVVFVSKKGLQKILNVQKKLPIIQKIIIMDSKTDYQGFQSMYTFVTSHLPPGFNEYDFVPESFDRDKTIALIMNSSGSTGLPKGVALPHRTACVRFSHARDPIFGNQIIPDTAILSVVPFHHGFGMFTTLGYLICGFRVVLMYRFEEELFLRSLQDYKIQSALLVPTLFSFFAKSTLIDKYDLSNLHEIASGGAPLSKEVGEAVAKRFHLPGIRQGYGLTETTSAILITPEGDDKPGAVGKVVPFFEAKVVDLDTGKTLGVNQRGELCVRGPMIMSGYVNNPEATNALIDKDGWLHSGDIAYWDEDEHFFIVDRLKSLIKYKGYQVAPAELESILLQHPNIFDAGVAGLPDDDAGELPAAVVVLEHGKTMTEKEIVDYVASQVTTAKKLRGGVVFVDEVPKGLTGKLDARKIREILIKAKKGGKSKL

| Structure (SMILES) | composite z-score (Albumin (Bos taurus)) | composite Z-score [1] | composite z-score [2] | composite z-score [3] | composite z-score [4] | composite z-score [5] | composite z-score [6] | composite z-score (Sam68 (KHDRBS1)) | composite z-score [7] | composite z-score [8] | composite z-score [9] | composite z-score [10] | composite z-score [11] | composite z-score [12] | composite z-score [13] | composite z-score [14] | z-score [15] | composite z-score (Lefty1) | composite z-score [16] | z-score [17] |
| --- | --- | --- | --- | --- | --- | --- | --- | --- | --- | --- | --- | --- | --- | --- | --- | --- | --- | --- | --- | --- |
| O=C1NC(=O)C2C1C=CC(C(O)C1CC=CCC1)N2Nc1ccccn1 (stereo not given) | -0.459 | 0.945 (inactive) | 0.137 | -0.0272 | 0.79 | 0.793 | 0.643 | 0.231 | 1.05 | 0.497 | 1.33 | -0.264 | -0.599 | -0.0881 | 0.585 | 0.582 | 0.692 | 0.616 | 0.763 | -1.13 (inactive) |
| CC[C@@H]1C=C(C(=O)O)[C@H](c2ccc(C)cc2)N1S(=O)(=O)c1ccc(C)cc1 | 0.74 | 0.827 (inactive) | 0.0876 | -0.101 | 0.759 | 0.969 | 0.0014 | 1.19 | -0.697 | 0.759 | -0.479 | 1.23 | 0.827 | 0.915 | 0.163 | 0.0388 | -0.233 | 0.285 | 0.568 | 2.28 (inactive) |
| O=C1C[C@@](C(=O)NCc2ccccc2)(c2ccc([N+](=O)[O-])cc2)[C@@H](c2ccc(CO)cc2)N1CC12CC3CC(CC(C3)C1)C2 | -0.0057 | -0.36 (inactive) | -0.128 | -0.14 | 0.479 | 1.37 | 2.12 | 1.31 | 0.119 | 0.89 | 0.729 | 1.19 | 1.42 | -0.151 | 1.33 | 1.46 | 1.44 | 0.943 | 0.162 | -0.756 (inactive) |
| O=C1C2C=CC(C(O)c3ccc(F)cc3)N(Nc3ccc([N+](=O)[O-])cc3)C2C(=O)N1c1ccccc1 (stereo not given) | 0.877 | 0.227 (inactive) | 0.0749 | -0.0852 | 0.795 | 2.76 | 0.569 | 1.31 | 0.0095 | 1.15 | 1.76 | 0.705 | 0.789 | 1.02 | 0.282 | -0.0449 | -0.433 | 0.16 | 1.09 | 1.43 (inactive) |
| O=C(O)[C@H]1C[C@H]2C(=O)N3CCC[C@H]3C(=O)N2[C@H]1c1ccc(O)cc1 | -2.04 | 0.0047 (inactive) | -0.368 | -0.176 | 0.545 | 0.193 | 0.107 | -0.132 | -1.49 | 0.298 | 0.0617 | -0.94 | -0.222 | -1.83 | -0.374 | -0.879 | 1.62 | -0.801 | -0.842 | -2.53 (inactive) |
| COC(=O)[C@@]1(Cc2ccccc2)[C@H]2c3cc(C(=O)N(C)C)n(Cc4ccc(OC)c(OC)c4)c3C[C@H]2CN1C(=O)c1ccccc1 | 0.864 | 0.0388 (inactive) | 0.775 | 0.318 | 0.467 | 3.07 | 0.463 | 1.29 | -0.78 | 0.829 | 1.81 | 1.27 | 0.561 | 1.01 | 0.385 | -0.588 | 0.134 | 0.0922 | 0.995 | 1.29 (inactive) |
| CCCNC(=O)[C@@H]1c2ccccc2C(=O)N(Cc2ccccc2OC)[C@H]1c1ccc(CO)cc1 | 0.735 | -0.228 (inactive) | -0.0573 | -0.0966 | 0.604 | 1.83 | 0.614 | 1.1 | -0.0218 | 0.748 | 2.08 | 1.22 | 0.609 | 0.937 | 0.98 | 1.06 | 1.53 | 0.482 | 0.712 | -0.452 (inactive) |
| COC(=O)[C@@]1(Cc2ccc(OC)cc2)[C@H]2c3cc(C(=O)N4CCCC4)n(CCSCCO)c3C[C@H]2CN1C(=O)c1ccccc1 | 0.905 | 0.228 (inactive) | 0.211 | 0.0312 | 0.678 | 3.24 | 0.247 | 0.657 | -0.633 | 0.941 | 2.01 | 1.29 | 0.529 | 0.787 | -0.0598 | -0.254 | 0.572 | -0.731 | 1.39 | 0.644 (inactive) |
| CC[C@@H]1C=C(C(=O)O)[C@H](c2cccc3ccccc23)N1S(=O)(=O)c1ccc(C)cc1 | 0.8 | -0.122 (inactive) | 0.0225 | 0.0477 | 0.664 | 1.58 | 0.687 | 1.05 | 0.0837 | 0.774 | 1.18 | 1.11 | 1.39 | 0.159 | 0.414 | 0.108 | -0.345 | -0.103 | 0.302 | 1.46 (inactive) |
| C=CC[C@@]1(C(=O)N2CCCCC2)N=C(c2ccc(OCCCO)cc2)O[C@@H]1c1ccccc1N=[N+]=[N-] | 0.82 | -0.797 (inactive) | 0.185 | 0.0497 | 0.443 | 2.41 | -0.0724 | 1.29 | -0.294 | 1.04 | 2.24 | 1.23 | 0.407 | 0.957 | 1.09 | 0.162 | -0.35 | 0.0928 | 1.06 | -10.4 (active) |
